PubChem BioAssay AID1467 (National Center for Advancing Translational Sciences (NCATS), 2008)
Fewer than 10 of roughly 230,000 compounds were called active. Calls come from the whole dose curve; as a rule, active = well fitted curve in the direction sought with a large enough effect; inconclusive = small, poorly fitted or top-dose-only effect, or effect the other way, or another doubt; inactive = no such curve, though single readings can be large or run the other way. A selection follows.

What follows are molecules tested against Alpha-galactosidase A (Homo sapiens) (UniProt P06280) (assay: qHTS Assay for Inhibitors of Human alpha-Galactosidase at pH 4.5.). Conditions: purified enzyme, 4-MU-alpha-Gal fluorescence; series mostly up to 105 µM; activity change, negative = inhibition: at the top concentration.
Sequence of Alpha-galactosidase A (Homo sapiens) (P06280 whole entry, looked up): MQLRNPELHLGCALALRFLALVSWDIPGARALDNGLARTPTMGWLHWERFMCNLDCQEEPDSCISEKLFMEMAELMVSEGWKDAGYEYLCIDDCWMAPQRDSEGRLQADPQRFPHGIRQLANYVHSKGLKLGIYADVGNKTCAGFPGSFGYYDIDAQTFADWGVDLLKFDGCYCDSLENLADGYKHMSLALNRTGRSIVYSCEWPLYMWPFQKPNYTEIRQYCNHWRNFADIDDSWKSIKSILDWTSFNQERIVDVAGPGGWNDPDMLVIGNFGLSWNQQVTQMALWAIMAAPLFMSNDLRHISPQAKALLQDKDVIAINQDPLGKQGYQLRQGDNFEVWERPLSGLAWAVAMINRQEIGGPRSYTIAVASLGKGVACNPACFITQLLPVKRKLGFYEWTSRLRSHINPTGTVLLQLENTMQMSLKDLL
Description: NIH Chemical Genomics Center [NCGC]
NIH Molecular Libraries Probe Production centers Network [MLPCN]
Assay Submitter (PI): Wei Zheng
Alpha-galactosidase is a homodimeric glycoprotein that hydrolyzes the terminal alpha-galactosyl moieties from glycolipids and glycoproteins. Deficiency of this enzyme results in Fabry Disease with progressive accumulation of globotriaosylceramide and other glycosphingolipids in vascular endothelial cells that causes renal failure, myocardial infarction and stroke, and premature death in patients. It has been reported that the improper folding and trafficking of alpha-galactosidase resulting from the genetic mutations may account for a significant numbers of Fabry patients. […] We optimized this alpha-galactosidase assay in 1536-well plate format for identifying the novel small molecule inhibitors with the structures other than the sugar analogs in order to develop the new pharmacological chaperones. Although this assay has the same protocol as PubChem AID 992, this is a separate project and, therefore, is published as a separate assay
NCGC Assay Protocol Summary:
This is a fluorogenic enzyme assay with 4-Methylumbelliferyl alpha-D-galactopyranoside as the substrate and human […] as the enzyme preparation. Upon the hydrolysis of this fluorogenic substrate, the resulting product, […]. 4-Methyllumbelliferone, can be excited at 365 nm and emits at 440 nm. This fluorescence which can be detected by a standard fluorescence plate reader. Data were normalized to the controls for basal activity (without enzyme) and 100% activity (with enzyme). In the AC50 values were determined from concentration-response data modeled with the standard Hill equation.
Assay buffer: 50 mM citric acid (titrated with potassium phosphate to pH 4.5), 0.005% Tween-20, pH 4.5. (pH 4.5 is an optimal condition for this enzyme assay)
1536-well assay protocol for the human alpha-galactosidase:
(1) Add 2 ul/well of enzyme (12 nM final)
(2) Add 23 nL compounds in DMSO solution. The final titration was 0.7 nM to 77 uM.
(3) Add 1 ul of substrate (400 uM final)
(4) Incubate at room temperature for 20 min.
(5) Add 2 ul stop solution (1M NaOH and 1M Glycine mixture, pH 10)
(6) Detect the assay plate in a ViewLux plate reader (PerkinElmer) with Ex=365 nm and Em=440nm.
Keywords: MLSMR, MLPCN, NIH Roadmap, qHTS, NCGC, : Alpha-galactosidase, Fabry Disease, pharmacological chaperone, chaperone therapy
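Note: 0% = full activity with enzyme and -100% = basal without enzyme.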

Activity change, negative = inhibition, inactive:
O=C(Nc1ccc(Br)cn1)C1CCN(S(=O)(=O)c2cccs2)CC1 0.23%
Cc1c(/C=N\NC(=O)c2cc3ccccc3o2)c2ccccc2n1C -5.05%
Nc1cccc(S(=O)(=O)Nc2ccc(SC(F)F)cc2)c1 -17.1%
COc1ccc(-n2cc(CNC3CCOCC3)c(-c3cccc(F)c3)n2)cc1 -7.72%
Cc1cc(NC(=O)CSCc2nc(-c3cccc(Cl)c3)oc2C)no1 -2.37%
CCCCC/C=C\C[C@H](O)/C=C/C=C/C=C/[C@@H](O)CCCC(=O)O -2.25%
N#CCSc1nn(-c2ccc(F)cc2)c(=S)s1 3.17%
Cc1nnc(NC(=O)CCC(=O)N2CCC(C)CC2)s1 4.8%
CCCNC(=O)c1c(Cl)cnn1-c1ccc(C)cc1 3.08%
COC(=O)C/C=C/[C@@H](C)[C@H](NC(=O)OCC(Cl)(Cl)Cl)c1ccccc1 -4.23%
CC1(OC(=O)c2ccc(Cl)nc2)C(=O)Cc2cc(-c3ccsc3)ncc2C1=O (stereo not given) 1.62%
CC(=O)c1ccc(N2CCN(CC(=O)Nc3ccccc3N3CCOCC3)CC2)cc1 -10.2%
CCCc1ccc(OCc2ccc(C(=O)N/N=C/c3cccc([N+](=O)[O-])c3)o2)c(OC)c1 1.3%
C/C=C1\C2C=C(C)CC1(N)c1ccc(=O)[nH]c1C2 (stereo not given) 2.46%
CCOC(=O)C1=C(O)/C(=C/c2cc(C)n(-c3ccccc3)c2C)N=C1C -14.4%
CC[C@H](C)[C@@H](NC(=O)O[C@@H]1C(=O)c2cc(OC)ccc2O[C@H]1c1cccc(OC)c1)C(=O)OC -6.3%
Cc1cc(C)cc(C(=O)NCC(=O)OCC(=O)N2CCCCC2)c1 -3.47%
O=C(CN1CCCCCC1)NCCN1C(=O)S/C(=C\c2ccccc2Cl)C1=O -1.37%
Cc1ccccc1-c1ccc(C(=O)O)s1 -6.19%
Cc1nc(-c2ccccc2)sc1-c1nnc(C2CC2)o1 2.15%
O=c1c(O)c(Br)ccc2c(Br)c(O)c(O)c(O)c12 -0.0671%
O=C(CSc1nc2ccccc2o1)N/N=C/c1ccccc1C(=O)O 1.17%
COc1cc(/C=C(/NC(=O)c2ccccc2)C(=O)Nc2cccc(O)c2)c([N+](=O)[O-])cc1OC 0.53%
CN(CCc1cnn(C)c1)Cc1cn(C)nc1-c1ccccc1F 10.6%
CC1=C2[C@@H](O)[C@H]([C@@H](C)C(=O)NCCC(C)C)CC[C@@]2(C)C=CC1=O 0.591%
CC/C=C\C/C=C\C/C=C\C/C=C\C/C=C\C/C=C\CCC(=O)NC(C)C(=O)O (stereo not given) -21.3%
CCn1c(COc2c(C)cccc2C)nnc1SCc1nc2ccccc2c(=O)[nH]1 1.02%
Cc1ccnc(NC(=O)CCC(=O)N(CC(=O)NCc2ccccc2)Cc2ccco2)c1 -4.12%
Cc1nc2c(ncn2-c2ccccc2)c(=O)n1NC(=O)CN1CCCC1 1.94%
CC(=O)Nc1sc2c(c1C(c1cccc(F)c1)N1CCN(CCO)CC1)CCCC2 (stereo not given) 9.68%
CCCCC[C@H](O)/C=C/[C@@H]1[C@@H](CC(=O)CCC(=O)O)[C@@H](O)C[C@H]1O -8.75%
O=C1C=C(c2ccccc2)CCC1 -14.5%
COc1ccc(NC(=O)C2CCC(CNc3c(N4CCCCC4)c(=O)c3=O)CC2)c(OC)c1 (stereo not given) 1.95%
COc1ccc(N2CCN(Cc3nnc(-c4ccccc4)o3)CC2)cc1 -1.07%
CC/C=C\C/C=C\C/C=C\C/C=C\C/C=C\C/C=C\CCC(=O)NCCc1ccc(O)c(O)c1 4.18%
CCOC(=O)C1=NO[C@@]2(C=C(Br)C(=O)[C@H]3O[C@H]32)C1 -5.58%
C=CCn1c(CCNC(=O)c2cccs2)n[nH]c1=S 4.24%
Cc1ccccc1NC(=O)c1ccc(COc2ccc3c(C)cc(=O)oc3c2)cc1 6.34%
COC(=O)Cc1ccc(Oc2ncc(C(F)(F)F)cc2Cl)cc1 -6.77%
CONc1nc2nonc2nc1NOC -4.09%
CCCCCCCCCCCCC(NC(C)=O)(C(=O)OCC)C(=O)OCC -26.2%
CCN(CC)CC(=O)Nc1sc2c(c1C(=O)c1ccccc1C)CCC2 -4.05%
CCCCNC(=O)C1CCCN(S(=O)(=O)c2ccc(S(=O)(=O)NCC(C)C)cc2)C1 (stereo not given) 9.52%
CCOc1cc(NC(=O)CCl)c(OCC)cc1NC(C)=O 0.492%
CCn1c(CN2C(=O)CSc3ccccc32)n[nH]c1=S 9.82%
CCOC(=O)N1CCN(c2cc(C)c([N+](=O)[O-])cc2F)CC1 -4.22%
Cc1noc(C)c1C(=O)N(CC(=O)NC1CCCC1)Cc1ccccc1F -1.52%
CC(C)Oc1ccc(CCc2nnc(SCC(=O)O)n2-c2ccccc2)cc1 0.212%
Cc1ccccc1CSc1nnc(CCCCCNC(=O)OC(C)(C)C)o1 -7.03%
Cc1ccccc1CCN(CC(=O)NC1CCCCC1)C(=O)c1csnn1 -11.9%
CCc1c(O)nc(SCC(=O)Nc2ccccc2)n(C(C)CC)c1=O (stereo not given) 1.66%
COc1ccc(NC(=O)c2ccccc2[N+](=O)[O-])cc1OC -4.17%
CC(C)(C)c1nnc(NC(=O)C2c3ccccc3Oc3ccccc32)s1 -3.91%
O=C(Nc1ccc(N2CCOCC2)nc1)c1c(F)cccc1F -7.51%
COc1ccc(/C=C/CN2CCCC(C(=O)c3cc(F)ccc3F)C2)cc1 (stereo not given) -4.13%
Cc1cccc(CN2CCN(Cc3cnn(-c4ccccc4F)c3)CC2CCO)n1 (stereo not given) 6.2%
CCCCc1ccc(NC(=S)NCCCN2CCOCC2)cc1 4.11%
C=CCC(C)(O)c1ccco1 (stereo not given) 4.87%
COc1c(O)cc2oc(-c3ccc(O)c(O)c3)cc(=O)c2c1O -6.71%
O=C1OCCN1C(=O)[C@H]1[C@H](c2ccc(F)cc2)C(c2ccccc2)=NN1c1ccc(Br)cc1 17.8%
C=C(C)C(=O)c1ccc(F)cc1 0.52%
CC(C)(C)OC(=O)NCCCCC1=CC2=CC(=O)C(C)(OC(=O)c3cccs3)C(=O)C2=CO1 (stereo not given) -5.62%
C=C(C(C)=O)C(O)c1cccs1 (stereo not given) -4.73%
COc1ccc(C(=O)OCC(=O)NC(=O)CCSc2ccccc2)cc1 8.51%
Cc1ccc(N2C(=O)C(CC(=O)Nc3cccc(F)c3)N(CCc3ccncc3)C2=O)cc1 (stereo not given) -9.74%
CCCCCCCCn1c2c(c(=N)c3c1CCC3)CCCC2 1.8%
CN(c1ccc2nc3ccccc3c(=O)n2n1)C1CCCCC1 3.01%
Cc1ccc(Nc2nc(N)nc(CN3CCN(Cc4ccccc4)CC3)n2)cc1Cl -11%
Cc1ccc(NC(=O)c2csc3c2CCCC3)cc1 -2.99%
C=CC(C1=CC(=O)C=CC1=O)c1ccc(O)cc1 (stereo not given) -1.94%
Cc1nc(NC(=O)C2CCCCC2)sc1C -1.19%
c1ccc(CN=C2Nc3ccccc3CS2)nc1 -4.37%
O=C(CSc1nnc(-c2ccncc2)n1-c1ccc(Cl)cc1)Nc1ccc(C(=O)O)cc1 1.75%
C[C@H]1Cc2c(-c3ccccc3)nc3c(c2CO1)CN(C(=O)C1CC1)CC3 3.68%
O=c1c2c(nc3cc(-c4cccc(Cl)c4)[nH]n13)CCCC2 -11.9%
CC(C)C1=CC2=CC[C@H]3[C@](C)(C(=O)O)CCC[C@]3(C)C2CC1 (stereo not given in full) -16.7%
COc1ccc(CCNC2=CC(=O)CC(C)(C)C2)cc1 -1.74%
O=C(CC(=O)N/N=C\c1cccc(Cl)c1Cl)NCc1ccccc1 -2.61%
COc1cc(NC(=O)c2cncc(-c3ccc(C#N)cc3)c2)cc(C(=O)Nc2cccc(C(F)(F)F)c2)c1 -3.74%
COc1cccc(-c2cc(=O)c3cc(NC(=O)c4ccc(C)cc4)ccc3[nH]2)c1 2.12%
Cc1nc(-c2ccc(Cl)cc2)sc1C1(C)CC(c2ccccc2F)=NO1 (stereo not given) -4.79%
COc1ccc(/C=C2\NC(=O)[C@@H]3Cc4ccccc4CN3C2=O)cc1 -9.91%
CC(C)Cc1nc(Nc2ccc(S(=O)(=O)N3CCCC3)cc2)c2nnn(Cc3ccccc3)c2n1 2.63%
NC(=O)COc1ccc(C23CC4CC(CC(C4)C2)C3)cc1 0.403%
COc1ccc(OC)c(S(=O)(=O)Nc2cccc(-c3ccc4nncn4n3)c2)c1 -22.2%
COC(=O)C1=C(C(=O)OC)C(c2cc([N+](=O)[O-])ccc2O)c2sc(=O)[nH]c2S1 (stereo not given) -3.48%
CCCCNS(=O)(=O)c1ccc2nc(SCC(=O)Nc3cc(C)cc(C)c3)[nH]c2c1 -4.8%
CCOC(=O)C1=C(C)c2ccccc2OC1C(=O)OCC (stereo not given) -3.65%
O=C(COc1cc(Cl)c(Cl)cc1Cl)NC(=O)NC1CCCC1 -0.202%
COc1ccc(-c2c(C)cc3oc(=O)cc(-c4ccccc4)c3c2C)cc1C=O -16.8%
CCCCCCCCCCCCN1C(=O)CSC1c1cccnc1 (stereo not given) -8.5%
C=C(C(C)=O)C(O)c1ccc([N+](=O)[O-])cc1 (stereo not given) -0.319%
C=CCOC(=O)NC(c1ccc(F)c(F)c1)C(C(=O)COC)C(=O)OC (stereo not given)
COc1ccc(-c2nc3c(c4c2C[C@H](c2ccccc2)OC4)CN(C(=O)c2cccnc2)CC3)c(C)c1 -5.59%
COC(=O)C1(C(C)=O)CC2=CC[C@H]3C(=O)N(c4ccccc4)C(=O)[C@H]3[C@@H]2Cc2ccccc2[C@@H]1C[N+](=O)[O-] (stereo not given in full)
Cc1cccc(-c2nc3ccccc3c(=O)n2NC(=O)Cc2ccc(Cl)cc2)c1 4.61%
O=C(NCc1ccco1)O[C@@H]1C(=O)c2cc(Br)ccc2O[C@H]1c1ccc2c(c1)OCO2 -4.29%
O=C(O)CC(Cc1ccccc1)C(=O)Nc1ccc([N+](=O)[O-])cc1 (stereo not given) -7.27%
OC[C@H]1O[C@@H](n2cnc3c(N[C@H]4CC5CCC4C5)ncnc32)[C@H](O)[C@@H]1O (stereo not given in full) -5.15%
COc1cccc([C@@H]2Oc3ccc(Br)cc3C(=O)[C@H]2OC(=O)NCCc2ccc(OC)c(OC)c2)c1 -5.8%
CCOC(=O)C1C/C(=C\C(C)=O)c2cccc(C(F)(F)F)c2O1 (stereo not given) -13.6%
C/C(Nc1ccc2oc(=O)ccc2c1)=C1/C(=O)CC2[C@@H]1C2(C)C (stereo not given in full) -2.21%
O=C(NNC(=S)NC1CC2CCC1C2)c1ccc(Cl)cc1 (stereo not given) -13.7%
COc1cc(NC(=O)c2ccc3c(c2)OCO3)ccc1NC(=O)c1cccs1 6.42%
CC(=O)Nc1ccc(NC(=O)CSc2ncnc3c2cnn3Cc2ccccc2)cc1 -11.5%
